Sampled rows, rich in hits. Any-hit rate of the full collection: about 2%.
M4 antag: human M4 muscarinic receptor antagonists, primary screen, CHO cells, Fluo-8 calcium fluorescence | inhibition, % at 3 µM | hit rate 0.73% among 360,000 | CHO-hM4 cells, ACh EC80;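 active = inhibition above its plate's cutoff, the mean inhibition of sample wells plus 3 SD, cut at about 27% in these data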
Target sequence (P08173 whole entry, looked up): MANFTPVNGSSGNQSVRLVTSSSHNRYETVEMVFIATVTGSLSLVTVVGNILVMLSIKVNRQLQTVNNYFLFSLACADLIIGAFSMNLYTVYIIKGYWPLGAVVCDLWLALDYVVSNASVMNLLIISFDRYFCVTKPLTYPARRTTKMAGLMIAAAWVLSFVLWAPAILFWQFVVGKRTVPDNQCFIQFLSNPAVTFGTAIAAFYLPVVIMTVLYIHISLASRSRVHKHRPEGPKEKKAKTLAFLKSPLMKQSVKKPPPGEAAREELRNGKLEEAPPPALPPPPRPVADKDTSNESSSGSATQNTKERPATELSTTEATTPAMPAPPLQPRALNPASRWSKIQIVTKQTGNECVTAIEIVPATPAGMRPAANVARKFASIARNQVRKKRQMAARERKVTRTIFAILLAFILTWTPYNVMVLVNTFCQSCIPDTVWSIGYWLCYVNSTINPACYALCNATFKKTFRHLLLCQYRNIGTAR
CHO-K1 Ca antag: counter-screen for M1 antagonists: effect in parental CHO-K1 cells | inhibition, % at 3 µM | hit rate 0.6% among 360,000 | ATP-induced calcium, Fluo-8 fluorescence;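 active = inhibition above a per-plate cutoff, the plate's mean sample inhibition plus 3 SD, cut at about 24% in these data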
M4 ag: human M4 muscarinic receptor agonists, primary screen, CHO-K1 cells, Fluo-8 calcium fluorescence; Muscarinic acetylcholine receptor M4 (Homo sapiens), P08173; CHO-K1 hM4/Gqi5; vehicle 0%, full acetylcholine response 100%; activation, % at 3 µM; hit rate 0.14% among 360,000; AID 624127, 2012;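 active = activation above the run mean over all test wells plus 3 SD, cut at about 32% in these data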;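 also: peak over basal fluorescence ratio per well then scaled between controls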
CHO-K1 Ca PAM: nonselective calcium activators in parental CHO-K1 cells, primary screen, counter-screen for M1 PAM project, cell-based, Fluo-8 calcium fluorescence, full deck, 1536-well; ATP EC20; 0% at ATP EC20, 100% at ATP max; activation, % at 3 µM; hit rate 0.02% among 360,000; AID 602247, 2012;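 active = activation above the run cutoff, the mean activation of all test compounds plus 3 SD, cut at about 40% in these data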;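 also: peak over basal fluorescence ratio in a 140 s read after ATP addition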
M1 ag parental: counter-screen for M1 agonists: effect in parental CHO-K1 cells. Fluo-8 calcium fluorescence; scaled to maximal ATP response, vehicle zero. hit rate 0.48% among 360,000. AID 602248, 2012. activation, % at 3 µM; in the data active = activation above about 15%;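 also: untransfected CHO-K1 host cells lacking M1 receptor as counterscreen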
M4 PAM: human M4 muscarinic receptor positive allosteric modulators, primary screen, CHO-K1 cells, Fluo-8 calcium fluorescence; hit rate 0.4% among 360,000; activation, % at 3 µM; CHO-K1 hM4/Gqi5, ACh EC20; 0% = ACh EC20, 100% = maximal ACh;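 active = activation above its plate's cutoff, the mean activation of sample wells plus 3 SD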
Numbers stand for hits; i = inactive.

SMILES | M4 antag | CHO-K1 Ca antag | M4 ag | CHO-K1 Ca PAM | M1 ag parental | M4 PAM
COc1ccc(NC(=O)c2nnn(CC(=O)Nc3ccc4c(c3)OCO4)c2N)cc1OC | i | i | i | i | i | i
CC1(c2ccc(OC(F)F)cc2)NC(=O)N(CC(=O)Nc2cccnc2Cl)C1=O (stereo not drawn) | i | i | i | i | 33.0 | i
CCOc1ccc(NS(=O)(=O)c2ccc(C(=O)N3CCCC(C)C3)cc2)cc1 (stereo not drawn) | i | i | 36 | i | 31 | i
Cc1ccc(C=C(C#N)C(=O)c2ccccc2)cc1 | i | i | i | i | i | i
CCn1c(=O)c(=O)[nH]c2cc(C(=O)Nc3ccc(S(=O)(=O)N4CCCC4)cc3)ccc21 | i | i | i | i | i | 31
Nc1ccc(S(=O)(=O)c2ccc(N)cc2)cc1 | i | 26 | i | i | i | i
COc1ccccc1CN1CCNC(=O)C1CC(=O)N(C)Cc1cnccn1 (stereo not drawn) | i | i | i | i | i | i
COc1ccc(CCN2C(=O)CSC2=Nc2ccc(C(C)C)cc2)cc1OC | 37 | i | i | i | i | i
Cc1ccn2c(NCc3ccccc3)c(-c3cccc(SC4CCCCC4)c3)nc2c1 | i | i | i | i | i | i
Cc1ccc(/C=N/Nc2ccc(C(=O)O)cc2)o1 | i | i | i | i | i | i
Cc1ccc(CCNC(=O)C2CCN(S(=O)(=O)c3c(C)nn(C)c3C)CC2)cc1 | i | i | i | i | i | i
O=S(=O)(Nc1ccc(C(O)(C(F)(F)F)C(F)(F)F)cc1)c1cccc2ccccc12 | i | i | i | i | i | i
CCCCNC(=O)C1(C)CCC(=O)N1CC(F)(F)F (stereo not drawn) | i | i | i | i | i | i
O=c1c(/C=C(\O)c2ccccc2)nc2ccccc2n1-c1ccccc1 | 38.6 | i | i | i | i | i
COc1ccc(/C=C2/SC(=S)N(NS(=O)(=O)c3ccccc3)C2=O)cc1 | i | i | i | i | i | i
CC(OC(=O)C1CCCCC1)C(=O)Nc1ccc(S(N)(=O)=O)cc1 (stereo not drawn) | i | i | i | i | i | 22
O=C1/C(=C/c2ccc(N3CCCC3)cc2)NC(=S)N1C1CC1 | 36 | 45 | 46 | i | 56 | i
Cc1nnc(SCC(=O)Nc2ncc(S(=O)(=O)c3ccc([N+](=O)[O-])cc3)s2)s1 | i | i | i | 44 | i | i
O=C(COC(=O)c1cnccn1)Nc1ccc(Cl)cn1 | i | 27.4 | i | i | i | i
O=C(NCC1CCCO1)C1CCCN(S(=O)(=O)c2cc(Cl)ccc2Cl)C1 (stereo not drawn) | i | i | i | i | i | i
COc1cc(NC(=O)C/C(C)=N/NC(=O)Cc2ccccc2)c(OC)cc1Cl | i | i | i | i | i | i
O=S(=O)(Nc1ccc(-c2csc(-c3ccccc3)n2)cc1)c1ccc(F)cc1 | i | i | i | i | i | 31
O=C(NC1CC1)C(=O)c1c(-c2ccccc2)[nH]c2ccccc12 | i | i | i | i | i | i
Cc1ccccc1Cc1c(C)nc2nc(SCC(=O)NCCCN3CCCCC3)nn2c1C | i | i | i | i | i | i
Cc1cc(C)n(CC(=O)c2cccc([N+](=O)[O-])c2)n1 | i | i | i | i | 17.3 | i
CN(C)c1ccc(C=NCC2(O)CCOC(C)(C)C2)cc1 (stereo not drawn) | i | i | i | i | i | i
COc1ccc(OC)c(/C=N/NC(=O)C(=O)N/N=C/c2cc(OC)ccc2OC)c1 | i | i | i | i | i | i
CCSc1nsc(NC(=O)Nc2cccc(F)c2)n1 | i | i | i | i | 18 | i

Compound activity as filed in PubChem BioAssay.
